CHT block = inhibitors of human choline transporter CHT | CHT-expressing cells, membrane potential dye, choline response; active compounds read low | AID 488975, 2010 | High affinity choline transporter 1 (Homo sapiens), Q9GZV3 | 310,000 tested, 0.86% active | B-score at 10 µM;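 active means B-score over 3 SD under the library average, and starting fluorescence ratio not unusually high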;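 further: choline stimulus applied at its EC90 after an EC20 pre-addition; B-score computed on integrated fluorescence ratio after choline addition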
ALR H2O2 inh = inhibitors of human ALR sulfhydryl oxidase, primary screen, biochemical, H2O2 detection, HRP-luminol luminescence, single point; FAD-linked sulfhydryl oxidase ALR (Homo sapiens), P55789; purified ALR, DTT oxidation; inhibition, % (concentration not given with the values); 290,000 tested, 3.8% active; AID 485317, 2010;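 active means mean replicate inhibition above about 79%, with every replicate also reaching it, limit read from the data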
PREPL inh = PREPL enzyme inhibitors, primary screen, biochemical, fluorescence polarization; inhibition, % at 5.96 µM; recombinant PREPL, fluorescence polarization activity-based probe; Prolyl endopeptidase-like (Homo sapiens), Q4J6C6; 320,000 tested, 0.68% active; in the data active means inhibition above about 43%;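 further: 0% = enzyme with DMSO and 100% = wells lacking enzyme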
Target sequence (Q4J6C6 whole entry, looked up): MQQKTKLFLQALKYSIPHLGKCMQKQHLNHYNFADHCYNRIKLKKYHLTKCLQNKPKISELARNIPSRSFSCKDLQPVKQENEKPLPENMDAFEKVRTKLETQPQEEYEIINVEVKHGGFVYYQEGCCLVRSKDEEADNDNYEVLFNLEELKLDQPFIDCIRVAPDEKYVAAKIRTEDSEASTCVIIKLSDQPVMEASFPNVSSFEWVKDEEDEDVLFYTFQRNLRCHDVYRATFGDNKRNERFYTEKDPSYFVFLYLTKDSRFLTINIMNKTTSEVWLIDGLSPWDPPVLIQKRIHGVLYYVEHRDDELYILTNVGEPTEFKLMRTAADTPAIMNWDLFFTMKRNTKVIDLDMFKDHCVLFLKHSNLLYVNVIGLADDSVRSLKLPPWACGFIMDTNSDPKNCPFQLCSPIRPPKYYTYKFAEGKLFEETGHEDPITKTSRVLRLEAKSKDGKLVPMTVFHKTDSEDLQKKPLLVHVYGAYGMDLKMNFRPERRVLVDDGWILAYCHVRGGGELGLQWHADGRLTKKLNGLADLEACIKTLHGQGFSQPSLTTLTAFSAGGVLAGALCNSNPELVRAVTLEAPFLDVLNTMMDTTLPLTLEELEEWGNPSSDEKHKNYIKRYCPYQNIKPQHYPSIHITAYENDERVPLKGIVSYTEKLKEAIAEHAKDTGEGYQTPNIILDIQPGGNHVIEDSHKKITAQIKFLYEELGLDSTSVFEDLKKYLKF
AI-2 QS mod = Vibrio harveyi AI-2 quorum sensing modulators, primary screen, JMH597 strain, luminescence/OD600 ratio | 300,000 tested, 0.4% active | activity change, % at 7.5 µM | AID 2094, 2009 | Vibrio harveyi JMH597 AI-2 luminescence/OD600 ratio, 9 h; active compounds read low; strain lacks LuxN and CqsS sensors; 0 = neutral-control median; in the data active means activity change below about -75%, passing the limit was not always enough;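 further: luminescence divided by OD600 gain over 9 h not by final OD600 alone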
CHT PAM = CHT positive allosteric modulators, primary screen, cell-based, membrane potential dye, choline EC20. 310,000 tested, 0.49% active. B-score at 10 µM. CHT-expressing cells; active compounds read high; LV-AA mutant CHT in HEK293 cells;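 active means initial fluorescence not abnormally high and integrated response B-score, plate-corrected, over 3 SD above library mean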
Numbers without * were called inactive; i = inactive; ? = inconclusive; nt = not tested or not shown. Shown are actives, neighbours in structure and some others; about 5% of the full set was active somewhere.

SMILES	CHT block	ALR H2O2 inh	PREPL inh	AI-2 QS mod	CHT PAM
CCSc1nnc(NC(=O)C2CCCN(S(=O)(=O)c3cnc[nH]3)C2)s1 (centres undefined)	i	92.8*	11.1	30.4	i
COc1ccc(N2CC(NC(=O)N3CCN(c4ccccc4)CC3)CC2=O)cc1 (centres undefined)	i	96.8*	10.8	17.1	i
Cc1ccc(N/C=C/C(=O)C(C)(C)C)c(O)c1	i	83.3*	12.2	20.4	i
COc1ccccc1N1CCN(C(=O)COc2cc(C)cc(C)c2)CC1	i	17.5	15.8	27.9	i
Cc1cc(NC(=O)CSc2nc3ccsc3c(=O)n2CCCC(=O)NCCc2ccccc2)no1	i	nt	-18.4	4.6	i
N#C/C(=C\c1cccc(Cl)c1)C(=O)c1ccccc1	i	95.7*	nt	8.8	i
C#CCSc1nnc(-c2cccc3ccccc23)o1	i	97.0*	3.6	4.7	i
O=C(Nc1ccc(S(=O)(=O)Nc2ccccn2)cc1)c1cccc(Cl)c1	i	9.6	-6.7	?	i
CCN1CCN(CCCNC(=O)c2ccc3c(c2)N(Cc2ccccc2)CCS3)CC1	i	98.9*	20.3	-2.9	i
CS(=O)(=O)c1nc(-c2cccs2)cc(C(F)(F)F)n1	i	98.5*	-9.3	-89.5*	i
Cc1oc(-c2ccccc2)nc1CS(=O)CC(=O)NC1CCCC1 (centres undefined)	i	98.9*	5.4	16.0	i
O=C(CSCCc1ccccn1)Nc1ccc(Br)cn1	i	98.6*	-10.1	24.2	i
CCCOc1ccc(CSC2=NCCN2)cc1[N+](=O)[O-]	i	99.4*	-6.1	2.5	i
COc1cc(-c2oc3cc(O)cc(O)c3c(=O)c2O[C@@H]2O[C@H](COC3O[C@@H](C)[C@H](O)[C@@H](O)[C@H]3O)[C@@H](O)[C@H](O)[C@H]2O)ccc1O (some centres undefined)	nt	93.6*	5.4	nt	nt
O=C(NCCCN1CCOCC1)c1ccc2c(c1)N(Cc1ccc(F)cc1)CCS2	i	98.9*	26.0	-0.7	i
CCc1cc(=O)oc2cc(C)cc(OC(C)C(=O)NC(Cc3c[nH]c4ccc(O)cc34)C(=O)O)c12 (centres undefined)	i	-39.5	0.3	12.4	i
COc1ccc(NC(=S)NN(C)C(=S)Nc2ccc(OC)cc2)cc1	i	99.1*	15.2	26.1	i
Cc1[nH][nH]c(=O)c1C=NCc1cccc(C(F)(F)F)c1	i	-44.8	2.8	24.0	i
COc1ccc(NC(=O)COC(=O)C2CC(=O)N(CCc3ccc(OC)c(OC)c3)C2)cc1Cl (centres undefined)	nt	-9.0	3.1	nt	nt
O=C(N/N=C\c1ccc([N+](=O)[O-])o1)C1COc2ccccc2O1 (centres undefined)	i	-22.6	21.9	-87.2*	i
CN(Cc1ccc(N(C)C)cc1)C(=O)c1cc2ccccc2o1	i	76.4*	17.3	0.7	i
CCN(CC)CCCNC(=O)c1cc(-c2ccccc2)c(N2CCCCC2)s1	i	98.7*	15.7	2.4	i
CC(C)(C)c1cc(-c2n[nH]c(=S)n2-c2ccc(Cl)cc2)n[nH]1	i	93.4*	-5.2	14.4	i
CCOc1cccc(/C=C2\NC(=S)N(c3ccccc3)C2=O)c1O	i	?	-2.8	-8.7	i
CCN(c1ccccc1)S(=O)(=O)c1cc(C(=O)OC2CCOC2=O)ccc1C (centres undefined)	nt	-4.3	14.9	nt	nt
SMILES	CHT block	ALR H2O2 inh	PREPL inh	AI-2 QS mod	CHT PAM
O=C(CSc1nc(O)c(C2CCCCC2)c(=O)[nH]1)Nc1ccc(F)cc1	i	98.7*	-3.9	11.9	i
CC(NC(=O)c1ccco1)C(c1cccs1)N1CCN(c2ccccc2)CC1 (centres undefined)	i	98.3*	-13.9	31.8	i
Nc1cccc(Nc2nc(OC(C(F)(F)F)C(F)(F)F)nc(OC(C(F)(F)F)C(F)(F)F)n2)c1	i	0.0	15.5	7.1	i
CCN(C(=S)NCc1ccccc1)c1ccccc1	i	-5.2	4.9	6.0	i
NC(=S)N/N=C/c1ccc(/C=N/NC(N)=S)cc1	i	-3.1	15.7	27.0	i
COc1ccc(/C=C(\C#N)c2nc3ccccc3[nH]2)cc1O	nt	nt	nt	9.5	nt
CCOc1ccccc1NC(=O)/C(C#N)=C/c1c(C)nn(-c2ccccc2)c1Cl	i	7.5	15.6	27.6	i
Nc1ccc(C(=O)N2CCN(S(=O)(=O)c3ccc4c(c3)OCCO4)CC2)cc1[N+](=O)[O-]	i	-1.3	-1.9	9.7	i
CN(C)c1ccc(C(=O)Nc2nnc(C3=COCCO3)o2)cc1	i	-0.2	-12.2	21.4	i
CCc1ccc(-c2nc(CS(=O)CC(=O)NC3CC3)c(C)o2)cc1 (centres undefined)	i	98.4*	3.0	5.0	i
C[C@@H]1O[C@@H](OC[C@H]2O[C@@H](Oc3cc(O)c4c(=O)cc(-c5ccc(O)c(O)c5)oc4c3)[C@H](O)[C@@H](O)[C@@H]2O)[C@H](O)[C@H](O)[C@H]1O	nt	98.9*	28.1	nt	nt
CCCCOc1ccc(CSc2nc(C)[nH]c2[N+](=O)[O-])cc1[N+](=O)[O-]	i	98.7*	12.9	11.0	i
COc1cc(/C=C(\C#N)c2nnc(N3CCOCC3)n2-c2ccccc2)ccc1O	i	98.9*	0.9	16.0	i
C/C=C/C(=O)Nc1nnc(-c2ccccc2C)s1	i	98.1*	1.7	18.9	i
CCN(CC)c1ccc(NC(=S)NC(=O)c2cccs2)cc1	i	98.1*	9.6	65.1	i
O=C1NC[C@H](Cc2ccc(O)cc2)N(CC2CCCCC2)C1=O	i	53.7	-4.3	-1.3	i
C/C(N)=C(/C#N)C(=O)COC(=O)CSc1ccc2ccccc2c1	i	32.8	23.5	13.7	i
COc1ccc(OC)c(NC(=O)CSc2nncc3ccc(OC)c(OC)c23)c1	i	nt	8.1	0.6	i
CCNC(=S)Nc1ccc(N2CCCCC2)cc1	i	98.6*	8.5	-2.7	i
CSc1cccc(NC(=O)C2CC(=O)N(Cc3ccccc3)C2)c1 (centres undefined)	i	-10.2	3.2	16.2	i
Nc1nc(NCCOCCO)nc(N2CCCCCC2)c1[N+](=O)[O-]	i	-4.2	nt	3.6	i
CCOc1ccc(S(=O)(=O)NN)cc1	i	41.9	-45.7	35.7	i
COc1cccc(-c2n[nH]c(=S)n2Cc2ccco2)c1OC	i	87.1*	8.6	13.1	i
COc1ccc(S(=O)(=O)N2CCCC2CNC(=O)C(=O)Nc2ccc(F)cc2)cc1 (centres undefined)	i	-17.1	9.6	7.4	i
CCN(CC)S(=O)(=O)c1ccc(N/N=C/c2ccc(O)cc2)nc1	i	99.4*	-1.5	36.0	i
O=C(O)c1ccc(N/N=C/c2ccc3nccnc3c2)cc1	i	63.3	6.3	15.6	i
Cc1cccc(C(=O)c2cn[nH]c2-c2ccc(C)cc2O)c1	i	70.6	6.9	27.7	i
O=C(CCl)c1cc2c3c(c1)CC(=O)N3CCC2	i	98.1*	-5.0	37.1	i

Screening data (PubChem)
